The record followed here is PubChem BioAssay AID651681 (Broad Institute, 2012).

Activity calls are given as the source filed them.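 The calls were made as follows: active = compound with fitted CDK2 half-maximal potency at or below twice its top tested dose; inconclusive = flat curve near 30 to 70% inhibition, or poor fit; inactive = the rest.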

For the experiment, the target named is Cyclin-dependent kinase 2 (Homo sapiens) + Cyclin-A2 (Homo sapiens) (UniProt P20248+P24941). Kind of experiment: blockade of human CDK2 kinase activity – biochemical, dry powder, set 3, selectivity assay for Dyrk1A inhibitor project, dose response (AID 651681).
Sequence of Cyclin-dependent kinase 2 (Homo sapiens) + Cyclin-A2 (Homo sapiens) (P20248 whole entry, looked up, one chain of several): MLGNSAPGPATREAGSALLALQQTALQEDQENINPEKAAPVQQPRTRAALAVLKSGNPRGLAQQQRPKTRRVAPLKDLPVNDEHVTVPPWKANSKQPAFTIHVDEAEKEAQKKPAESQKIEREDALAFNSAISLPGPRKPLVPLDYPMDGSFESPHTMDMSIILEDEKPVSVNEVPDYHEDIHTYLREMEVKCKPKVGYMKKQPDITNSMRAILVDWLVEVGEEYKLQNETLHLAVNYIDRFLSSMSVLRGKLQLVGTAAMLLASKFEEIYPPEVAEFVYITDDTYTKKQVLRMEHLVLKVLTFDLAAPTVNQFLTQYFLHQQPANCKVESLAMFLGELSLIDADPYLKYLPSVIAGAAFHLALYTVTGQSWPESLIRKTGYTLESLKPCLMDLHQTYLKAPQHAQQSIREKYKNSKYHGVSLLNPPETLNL

With `COc1ccc2c(c1)[nH]c1c(C)nccc12`, the outcome was inactive.
